The record followed here is PubChem BioAssay (NCATS).

Records with an inconclusive call do not appear. A call without a number means that no potency is given here. The source made the active and inactive calls. Calls follow the shape of the dose curve; as a rule, active = well fitted inhibition curve with a large enough effect; inconclusive = small, poorly fitted or top-dose-only effect; inactive = flat fitted curve, though single readings scatter.

The test system of this assay is UISO. Kind of assay: qHTS assay to identify novel small-molecules to repurpose for Merkel cell carcinoma treatment (AID 1296009). Also: nearly all actives have a fitted effect of over 60% in size. The settings on record: MCC and control cell lines, CellTiter-Glo viability, 72 h; series mostly up to 46 µM. Summed up: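 Cells were treated for 72 hr at 37 degree celsius with compounds in 8- or 11-point dose response. Viability was read by CellTiter-Glo luminescence, normalized to no-cell (cytotoxicity) and DMSO controls.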
A general note: Quantitative high-throughput screening tests each substance at several concentrations.
As to `COc1ccc(C2C(=O)c3ccccc3C2=O)cc1`, the Potency result is “inactive”. Consider `Cc1c(N(C)CS(=O)(=O)O)c(=O)n(-c2ccccc2)n1C`, for which the Potency result was “inactive”. Regarding `OC[C@H]1O[C@H](O[C@]2(CCl)O[C@H](CCl)[C@@H](O)[C@@H]2O)[C@H](O)[C@@H](O)[C@H]1Cl`, the Potency entry is “inactive”. As to `C[C@H](CCC(=O)O)[C@H]1CC[C@H]2[C@@H]3C(=O)C[C@@H]4CC(=O)CC[C@]4(C)[C@H]3CC(=O)[C@]12C`, the Potency result was “inactive”. For the compound `Cc1cc(O)c(C(C)C)cc1Cl`, the Potency entry is “inactive”. Regarding `O=C1c2ccccc2C(=O)C1c1ccccc1`, the Potency entry is “inactive”. Consider `Cc1ncc(CSSCc2cnc(C)c(O)c2CO)c(CO)c1O`, for which the Potency entry was “inactive”. The same measure for `NC[C@H]1O[C@H](O[C@H]2[C@H](O)[C@@H](O[C@H]3O[C@H](CO)[C@@H](O)[C@H](N)[C@H]3O)[C@H](N)C[C@@H]2N)[C@H](N)[C@@H](O)[C@@H]1O`: “inactive”. Regarding `Cc1ccc(Nc2c(F)cccc2Cl)c(CC(=O)O)c1`, the Potency entry is “inactive”. The entry for `CC(=O)O[C@]1(C(C)=O)CC[C@H]2[C@@H]3C[C@H](C)C4=CC(=O)CC[C@]4(C)[C@H]3CC[C@@]21C` is “inactive”. Regarding `CC(=O)OCC(=O)[C@@]1(O)[C@H](C)C[C@H]2[C@@H]3CCC4=CC(=O)C=C[C@]4(C)[C@@]3(F)[C@@H](O)C[C@@]21C`, the Potency result was “inactive”.

As for `CN1[C@@H]2CC[C@H]1CC(OC(=O)c1c[nH]c3ccccc13)C2` (some centres undefined), the Potency result is “inactive”.

In the case of `CC(O)(P(=O)(O)O)P(=O)(O)O`, the Potency entry is “inactive”. With `Cc1c(C(C)C)c(=O)n(-c2ccccc2)n1C`, the Potency result was “inactive”. In the case of `CCCCC(=O)O[C@]1(C(=O)CO)CC[C@H]2[C@@H]3CCC4=CC(=O)CC[C@]4(C)[C@H]3[C@@H](O)C[C@@]21C`, the Potency entry was “inactive”. Turning to `O=c1[nH]c(=O)n([C@H]2CCCO2)cc1F`, the Potency entry was “inactive”.

Take `COC(=O)CCc1ccc(OCC(O)CNC(C)C)cc1` (centres undefined): the Potency result is “inactive”. Take `Cc1cc2c(cc1CC(=O)c1sccc1S(=O)(=O)Nc1onc(C)c1Cl)OCO2`: the Potency result was “inactive”. Regarding `CC(C)(C)NC(=O)[C@@H]1CN(Cc2cccnc2)CCN1C[C@@H](O)C[C@@H](Cc1ccccc1)C(=O)N[C@H]1c2ccccc2C[C@H]1O`, the Potency entry was “inactive”. For the compound `CCCCS(=O)(=O)N[C@@H](Cc1ccc(OCCCCC2CCNCC2)cc1)C(=O)O`, the Potency result was “inactive”. `Cc1onc(-c2c(Cl)cccc2Cl)c1C(=O)N[C@@H]1C(=O)N2[C@@H]1SC(C)(C)[C@@H]2C(=O)O`: the Potency entry was “inactive”. For `CN1CCN(C(c2ccccc2)c2ccccc2)CC1`, the Potency result is “inactive”. The same measure for `O=C(O)CNC(=O)c1ccccc1`: “inactive”; for `COC(=O)[C@@H]1CC2=CC(=O)CC[C@]2(C)[C@@]23O[C@@H]2C[C@@]2(C)[C@@H](CC[C@@]24CCC(=O)O4)[C@H]13`: “inactive”. As for `NC(CS)C(=O)O` (centres undefined), the Potency entry was “inactive”. Consider `CN(C)CCOc1ccccc1Cc1ccccc1`, for which the Potency result is “inactive”. On to `CCOC(=O)OC(C)OC1=C(C(=O)Nc2ccccn2)N(C)S(=O)(=O)c2ccccc21` (centres undefined), for which the Potency result is “inactive”. Regarding `C[C@H](O)C(=O)Nc1c(I)c(C(=O)NC(CO)CO)c(I)c(C(=O)NC(CO)CO)c1I`, the Potency result was “inactive”.

For the compound `CC(C)COC(=O)c1ccc(N)cc1`, the Potency entry is “inactive”. Turning to `Cc1ccc(C(=O)C(C)CN2CCCCC2)cc1` (centres undefined), the Potency entry is “inactive”. Take `CC1(C)O[C@@H]2[C@@H](CO[C@@]3(COS(N)(=O)=O)OC(C)(C)O[C@@H]23)O1`: the Potency entry was “inactive”. On to `CCN(CCCCOC(=O)c1ccc(OC)c(OC)c1)C(C)Cc1ccc(OC)cc1` (centres undefined), for which the Potency entry was “inactive”.

Regarding `CN=C(NC#N)Nc1ccc(C2=NNC(=O)CC2C)cc1` (centres undefined), the Potency result was “inactive”. Consider `Cc1nc2n(c(=O)c1CCN1CCC(c3noc4cc(F)ccc34)CC1)CCC[C@H]2O`, for which the Potency result was “inactive”.
